The source made the active and inactive calls. How the source made its calls: active means hit-call score of the fitted dose curve at least 0.9, where 1 is the maximum; inactive means score below 0.9.

Read-out in the experiment: Potassium channel subfamily K member 1 (KCNK1), KCNK1 (gene 3775)
Put plainly: LTEA_HepaRG_KCNK1: Life Technologies and Expression Analysis (LTEA) Assay for Potassium channel subfamily K member 1 (KCNK1) using HepaRG (AID 2283511). Particulars: mRNA level, 48 h; actives raise or lower the signal. The protocol: LTEA_HepaRG is a cell based, multiplexed-readout assay that uses HepaRG, a human liver cell line, with measurements taken at 48 hours after chemical dosing on a 96-well plate.LTEA_HepaRG_KCNK1 is one of 102 assay component(s) measured in the LTEA HepaRG cell culture assay. It is a marker of Hyperplasia.Data from the assay component LTEA_HepaRG_KCNK1 was analyzed into 1 endpoint. This assay endpoint, LTEA_HepaRG_KCNK1, was analyzed with bidirectional fitting relative to DMSO as the negative control and baseline of activity. Using a type of inducible reporter, measures of mRNA induction for gain or loss-of-signal activity can be used to understand regulation of transcription factor activity. To generalize the intended target to other relatable targets, this assay endpoint is annotated to the ion channel intended target family, where the subfamily is potassium channel.
A total of 1060 chemcials from the ToxCast library were tested in eight-point concentration-response experiments. Cell culture and cytotoxicity assays were conducted at Thermo Fisher Scientific's Custom Services facility (Madison, WI). A single lot of human HepaRG cells (Thermo Fisher Scientific, Frederick, MD) was used for the cell culture experiments. 96-well format collagen type I coated plates of human HepaRG cells were prepared using established methods. Briefly, cryopreserved HepaRG cells were thawed, plated at a density of approximately 100,000 cells/well in HepaRG Thaw, Plate, and General Purpose media (HPRG770, Thermo Fisher Scientific), and incubated for 48 hours. 0.5% DMSO was selected as vehicle control to balance the requisite need of DMSO in HepaRG cultures to maintain differentiation (for example, baseline metabolism, proportions of hepatocytes vs. cholangiocytes), while enabling further hepatic receptor pathway activation (for example, PXR and CAR) in response to chemical exposure. 48 hours after plating, the culture medium was replaced with HepaRG Serum-Free Incudtion Media. Cells were exposed to each test chemical in duplicate and maintained in CO2 incubators for another 48 hours. Chemical plates were thawed to room temperature and 200x concentrations of treatment groups were prepared. 8-point conentration-reponse curves were made with the highest exposure at 100 uM, followed by half-log dilutions, all in 0.5% DMSO. Each test plate contained variouse controls, induction positive controls (1mM phenobarbital), cytotoxicity positive controls ([…] aflatoxin B1), vehicle controls (0.5% DMSO), and total lysis controls (0.5% DMSO). Cell morphology images were taken using an Essen IncuCyte FLR automated microscope, with six 96-well plates imaged in about 24 minutes. Images were captured and exported and JPEG files. Spent culture media was transfered to black-well plates for the LDH assay, and remaining media was sorted at -80 C for later use. Cells were treated with RLT buffer and frozen until shipped for gene expression analysis. Total RNA was isolated from the cell suspension in 75 uL of Buffer RLT (Qiagen, Germantown, MD 20874) by Quintiles/Expression Analysis (Durham, NC) using a custom isolation procedure. Total RNA from each plate well was transferred to a preamplification plate. Fluidigm's 96.96 Dynamic ArrayTM (Fluidigm, Amsterdam, the Netherlands) technology was used for gene expression analyses by quantitative reverse transcription polymerase chain reaction (qRT-PCR, performed by Quintiles/Expression Analysis, Durham, NC)89. Standard TaqManTM Assays (Applied Biosystems/ThermoFisher Scientific, Foster City, CA) were used to assess the expression of 93 genes selected based on their selectivity and sensitivity to important hepatic receptors known to be modulated by environmental chemicals; importance in human hepatocyte functionality; and hepatotoxicity. […]
For `CCCOC(=O)c1cc(O)c(O)c(O)c1`, the outcome was inactive. Still for that read-out and setting: next, `CC1=CC(=O)/C(=C(/C)O)C(=O)O1`: “inactive”; `O=C1CCC(C2CCCCC2)CC1`: “inactive”; `Cc1occc1C(=O)Nc1ccc(C(=O)N2CCC(F)(F)/C(=C\C(=O)N3CCC(N4CCCCC4)CC3)c3ccccc32)cc1`: “inactive”. Regarding `CN(C)C(=O)C1(N2CCCCC2)CCN(CC[C@@]2(c3ccc(Cl)c(Cl)c3)CN(C(=O)c3ccccc3)CCO2)CC1`, the half-maximal activity concentration (AC50) is 14.9 µM (active). As to `O=C(O)c1ccccc1C(=O)OCc1ccccc1`, the molecule was called inactive. As for `Cc1c2ccccc2c(C)c2c1ccc1ccccc12`, the molecule was called inactive. Turning to `COc1cccc([C@H](O)C2CCN(CCc3ccc(F)cc3)CC2)c1OC`, the result was inactive. Same read-out and setting: next, `CCCCCc1ccc(N)cc1`: “inactive”; `CC(O)CC(C)(C)O` (stereo not given): “inactive”.

Turning to `CC(C)(O)c1ccc(CNC(=O)c2cccnc2Oc2ccc3nonc3c2)cc1`, the result was inactive. Same read-out and setting: the value for `O=C1O[C@H]([C@@H](O)CO)C(O)=C1O` was “inactive”.

Regarding `CCCCCCCCOC(=O)c1cc(O)c(O)c(O)c1`, the molecule was classed as inactive. Still for that read-out and setting: the value for `Cc1cc2c(cc1C(F)(F)F)N(C(=O)Nc1ccc(Oc3cccnc3C)nc1)CC2` was “inactive”.

With `C[C@]12CC[C@@H]3c4ccc(O)cc4CC[C@H]3[C@@H]1CC[C@H]2O`, the molecule was classed as inactive. For `CN(C)c1ccc(C(=C2C=CC(=[N+](C)C)C=C2)c2ccc(N(C)C)cc2)cc1`, the AC50 is 5.1 µM (active). For `OCCO`, the molecule was classed as inactive. As for `CCCCCCCCCCCC[N+](C)(C)C`, the AC50 is 64.7 µM (active). `Cc1cn([C@H]2C[C@H](N=[N+]=[N-])[C@@H](CO)O2)c(=O)[nH]c1=O`: the molecule was classed as inactive. Same read-out and setting: next, `O=c1c(-c2ccc(O)cc2)coc2cc(O)cc(O)c12`: “inactive”; `Cc1cccc2ccccc12`: “inactive”. As for `c1ccc(C[n+]2cccc3ccccc32)cc1`, the call was inactive. On the same count and under the same terms, next, `CCCCCCCCOc1ccc(C(=O)c2ccccc2)c(O)c1`: “inactive”; `CCN(Cc1cccc(S(=O)(=O)O)c1)c1ccc(C(=C2C=CC(=[N+](CC)Cc3cccc(S(=O)(=O)O)c3)C=C2)c2ccccc2S(=O)(=O)[O-])cc1`: “inactive”; `CC[C@@H]1C[C@H](N(Cc2cc(C(F)(F)F)cc(C(F)(F)F)c2)C(C)=O)c2cc(C(F)(F)F)ccc2N1C(=O)OC(C)C`: “inactive”. `COc1ccc2cc(S(=O)(=O)N[C@H](CC(=O)N[C@H](Cc3ccc(CN4[C@H](C)CCC[C@@H]4C)cc3)C(=O)N(C)C(C)C)c3ccc4c(c3)OCO4)ccc2c1`: the AC50 was 19.7 µM (active).

Consider `Cc1oc2c(NC(=O)c3c(Cl)cccc3Cl)cccc2c1C(C)(C)O`, for which the AC50 was 43.6 µM (active).

Regarding `O=C=NCCCCCCN=C=O`, the molecule was called inactive. On the same count and under the same terms, the value for `OC12N=C(c3ccccc3)SC1Cc1cc(Cl)ccc12` (stereo not given) was “inactive”; that for `Cc1cc(F)ccc1-c1cc(N2CC[C@@H](O)[C@H]2CO)ncc1N(C)C(=O)C(C)(C)c1cc(C(F)(F)F)cc(C(F)(F)F)c1` was “inactive”. As for `CCCCCCCC[Si](OCC)(OCC)OCC`, the call was inactive.

On to `O=C(Nc1ccc(Cl)cc1)Nc1ccc(Cl)c(Cl)c1`, for which the AC50 is 29 µM (active).

Take `O=CCCCC=O`: the result was inactive. The same measure, in the same setting: the value for `CCCCCCCCCCCO` was “inactive”.

Turning to `CCN(Cc1cccnc1)C(=O)c1cccc(Cl)c1[C@]1(C)C(=O)N(Cc2ccc(OC)cc2OC)c2ccc(Cl)cc21`, the AC50 was 15 µM (active).

With `CC(C)(C)c1csc(-c2cc3cc(OCc4ccccc4CC(=O)O)ccc3o2)n1`, the outcome was inactive. The same measure, in the same setting: the value for `O=c1[nH]sc2ccccc12` was “inactive”; that for `CN1C(=O)CC[C@H]1c1cccnc1` was “inactive”. Still for that read-out and setting: the value for `COCC(C)OCC(C)OCC(C)O` (stereo not given) was “inactive”; that for `CC(C)(C)c1cc(/C=C2\SC(N)=NC2=O)cc(C(C)(C)C)c1O` was “inactive”.

The term AC50 denotes the midpoint of the concentration-response curve, whichever way the signal moves.

Values taken from PubChem BioAssay (EPA / NIEHS).
